# Results published in paper PMC7862700, “An all-to-all approach to the identification of sequence-specific readers for epigenetic DNA modifications on cytosine”.
# Columns and labels:
# Experiment in all cases: DAPPL (digital affinity profiling via proximity ligation, sequencing); 10 mM Tris-HCl pH 7.5, 50 mM NaCl, 1 mM DTT, 4% glycerol, room temperature, 30 min; GST-TFs on glutathione beads, 16-mer random dsDNA library, 0.1% formaldehyde crosslink after washing; high values mean tight binding
# FLI1 = molecular target: T1, FLI1 (Homo sapiens, UniProt Q01543 1-452); settings: protein: recombinant; tags: N-terminal GST; dsDNA, one strand shown
# T1 sequence: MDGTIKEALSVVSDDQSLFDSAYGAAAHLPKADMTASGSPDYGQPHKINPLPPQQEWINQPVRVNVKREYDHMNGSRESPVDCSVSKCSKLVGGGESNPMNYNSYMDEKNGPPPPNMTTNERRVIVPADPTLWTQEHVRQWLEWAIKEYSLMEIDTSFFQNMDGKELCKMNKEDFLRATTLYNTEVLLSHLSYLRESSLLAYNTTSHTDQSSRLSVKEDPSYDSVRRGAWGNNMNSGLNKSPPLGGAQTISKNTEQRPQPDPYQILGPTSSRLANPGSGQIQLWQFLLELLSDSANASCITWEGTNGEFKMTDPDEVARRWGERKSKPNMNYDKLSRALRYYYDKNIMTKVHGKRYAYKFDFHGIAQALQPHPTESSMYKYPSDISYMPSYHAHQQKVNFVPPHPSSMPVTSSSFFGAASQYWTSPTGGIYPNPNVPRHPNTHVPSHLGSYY
# Method in brief: (§1)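 GST fusions of human transcription factors were expressed in yeast and captured with glutathione beads. Once given DNA barcodes and pooled alongside a tag-only sample, they were incubated for 30 min at room temperature with 200 nmole of a random double-stranded 16-mer DNA library in Tris/NaCl/DTT/glycerol buffer, then washed, crosslinked (0.1% formaldehyde), proximity-ligated, PCR-amplified and sequenced on an Illumina NextSeq500. The binding signal of each hexamer is its read frequency for a factor divided by its frequency for the tag-only sample.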
# ELK1 = molecular target: T2, ELK1 (Homo sapiens, UniProt P19419 1-428); settings: protein: recombinant; tags: N-terminal GST; dsDNA, one strand shown
# T2 sequence: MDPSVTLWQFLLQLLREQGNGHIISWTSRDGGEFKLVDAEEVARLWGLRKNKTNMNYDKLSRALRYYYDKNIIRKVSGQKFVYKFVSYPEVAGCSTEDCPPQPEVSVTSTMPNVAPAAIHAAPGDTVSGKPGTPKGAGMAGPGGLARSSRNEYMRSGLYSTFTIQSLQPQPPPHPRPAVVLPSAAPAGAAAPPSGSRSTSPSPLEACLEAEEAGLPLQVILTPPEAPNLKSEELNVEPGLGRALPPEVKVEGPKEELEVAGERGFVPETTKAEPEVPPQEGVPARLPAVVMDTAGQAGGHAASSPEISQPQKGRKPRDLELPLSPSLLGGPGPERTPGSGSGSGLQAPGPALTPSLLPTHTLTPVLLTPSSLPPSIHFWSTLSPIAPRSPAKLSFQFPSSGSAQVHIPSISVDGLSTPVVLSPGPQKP
# Method in brief: as §1
# GABPA = molecular target: T3, GABPA (Homo sapiens, UniProt Q06546 1-454); settings: protein: recombinant; tags: N-terminal GST; dsDNA, one strand shown
# T3 sequence: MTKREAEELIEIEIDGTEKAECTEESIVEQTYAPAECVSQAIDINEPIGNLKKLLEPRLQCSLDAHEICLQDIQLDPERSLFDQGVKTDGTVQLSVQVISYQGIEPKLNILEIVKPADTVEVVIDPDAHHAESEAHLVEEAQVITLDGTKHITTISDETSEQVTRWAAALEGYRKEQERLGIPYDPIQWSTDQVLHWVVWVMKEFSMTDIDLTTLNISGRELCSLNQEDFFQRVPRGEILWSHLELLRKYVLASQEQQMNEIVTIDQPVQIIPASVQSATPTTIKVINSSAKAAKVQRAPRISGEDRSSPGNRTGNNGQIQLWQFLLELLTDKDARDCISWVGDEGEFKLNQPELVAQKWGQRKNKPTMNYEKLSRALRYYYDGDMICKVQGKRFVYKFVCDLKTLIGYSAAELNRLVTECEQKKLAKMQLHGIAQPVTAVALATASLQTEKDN
# Method in brief: as §1
# ERG = molecular target: T4, ERG (Homo sapiens, UniProt P11308 1-479); settings: protein: recombinant; tags: N-terminal GST; dsDNA, one strand shown
# T4 sequence: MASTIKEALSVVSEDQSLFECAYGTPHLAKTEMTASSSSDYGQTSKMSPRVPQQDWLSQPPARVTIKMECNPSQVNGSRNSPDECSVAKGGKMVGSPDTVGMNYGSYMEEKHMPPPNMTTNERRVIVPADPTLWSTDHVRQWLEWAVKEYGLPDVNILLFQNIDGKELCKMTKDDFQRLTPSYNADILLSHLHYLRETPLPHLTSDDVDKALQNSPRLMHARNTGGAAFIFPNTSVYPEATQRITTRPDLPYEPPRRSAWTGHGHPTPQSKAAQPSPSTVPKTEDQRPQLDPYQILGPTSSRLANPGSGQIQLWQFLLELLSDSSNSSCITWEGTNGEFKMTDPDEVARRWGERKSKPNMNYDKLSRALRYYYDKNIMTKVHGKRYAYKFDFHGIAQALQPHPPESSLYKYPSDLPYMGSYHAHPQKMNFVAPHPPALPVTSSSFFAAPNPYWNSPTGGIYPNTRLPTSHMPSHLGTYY
# Method in brief: as §1
# ELF1 = ELF1 (Homo sapiens, UniProt P32519 1-619); settings: protein: recombinant; tags: N-terminal GST; dsDNA, one strand shown
# Method in brief: as §1
# EHF = molecular target: T5, EHF (Homo sapiens, UniProt Q9NZC4 1-300); settings: protein: recombinant; tags: N-terminal GST; dsDNA, one strand shown
# T5 sequence: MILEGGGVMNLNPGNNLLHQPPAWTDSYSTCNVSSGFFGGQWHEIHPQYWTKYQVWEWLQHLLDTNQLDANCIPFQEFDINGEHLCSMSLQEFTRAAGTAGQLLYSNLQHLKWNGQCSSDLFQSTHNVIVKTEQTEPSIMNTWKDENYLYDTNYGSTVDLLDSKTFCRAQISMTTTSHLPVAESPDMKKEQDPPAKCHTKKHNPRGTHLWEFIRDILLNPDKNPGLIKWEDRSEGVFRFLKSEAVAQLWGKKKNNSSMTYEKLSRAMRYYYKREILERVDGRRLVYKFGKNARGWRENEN
# Method in brief: as §1
# SPI1 = SPI1 (Homo sapiens, UniProt P17947 1-270); settings: protein: recombinant; tags: N-terminal GST; dsDNA, one strand shown
# Method in brief: as §1
# SPIB = SPIB (Homo sapiens, UniProt Q01892 1-262); settings: protein: recombinant; tags: N-terminal GST; dsDNA, one strand shown
# Method in brief: as §1
# ELK3 = molecular target: T6, ELK3 (Homo sapiens, UniProt P41970 1-407); settings: protein: recombinant; tags: N-terminal GST; dsDNA, one strand shown
# T6 sequence: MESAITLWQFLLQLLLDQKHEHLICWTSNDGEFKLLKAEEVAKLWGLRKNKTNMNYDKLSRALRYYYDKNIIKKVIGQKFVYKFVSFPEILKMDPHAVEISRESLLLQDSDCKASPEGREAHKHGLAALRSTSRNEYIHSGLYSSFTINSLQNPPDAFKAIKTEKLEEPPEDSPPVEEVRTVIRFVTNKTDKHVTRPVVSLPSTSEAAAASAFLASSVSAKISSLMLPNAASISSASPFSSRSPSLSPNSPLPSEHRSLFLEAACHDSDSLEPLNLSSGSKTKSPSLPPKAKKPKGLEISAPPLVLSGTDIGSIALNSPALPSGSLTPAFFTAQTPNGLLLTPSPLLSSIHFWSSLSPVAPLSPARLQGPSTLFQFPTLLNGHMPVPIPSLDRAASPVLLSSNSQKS
# Method in brief: as §1
# FEV = molecular target: T7, FEV (Homo sapiens, UniProt Q99581 1-238); settings: protein: recombinant; tags: N-terminal GST; dsDNA, one strand shown
# T7 sequence: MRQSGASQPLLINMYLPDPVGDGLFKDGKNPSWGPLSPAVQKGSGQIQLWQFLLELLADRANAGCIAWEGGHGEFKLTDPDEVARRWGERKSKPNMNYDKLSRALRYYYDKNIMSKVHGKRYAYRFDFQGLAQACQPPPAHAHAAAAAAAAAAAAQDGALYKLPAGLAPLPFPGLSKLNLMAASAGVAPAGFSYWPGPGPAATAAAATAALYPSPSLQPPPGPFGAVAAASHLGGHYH
# Method in brief: as §1
# ETV5 = ETV5 (Homo sapiens, UniProt P41161 1-510); settings: protein: recombinant; tags: N-terminal GST; dsDNA, one strand shown
# Method in brief: as §1
# HSF1 = HSF1 (Homo sapiens, UniProt Q00613 1-529); settings: protein: recombinant; tags: N-terminal GST; chain copies: 3; dsDNA, one strand shown
# Method in brief: as §1
# SPIC = molecular target: T8, SPIC (Homo sapiens, UniProt Q8N5J4 1-248); settings: protein: recombinant; tags: N-terminal GST; dsDNA, one strand shown
# T8 sequence: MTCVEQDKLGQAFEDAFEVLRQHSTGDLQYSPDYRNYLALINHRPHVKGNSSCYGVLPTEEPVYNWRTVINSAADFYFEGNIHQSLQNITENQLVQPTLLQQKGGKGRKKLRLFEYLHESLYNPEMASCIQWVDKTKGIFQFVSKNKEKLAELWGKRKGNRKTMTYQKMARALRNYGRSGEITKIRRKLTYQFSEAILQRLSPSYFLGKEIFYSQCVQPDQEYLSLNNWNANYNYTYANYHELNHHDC
# Method in brief: as §1
# ELF4 = ELF4 (Homo sapiens, UniProt Q99607 1-663); settings: protein: recombinant; tags: N-terminal GST; dsDNA, one strand shown
# Method in brief: as §1
# ELK4 = molecular target: T9, ELK4 (Homo sapiens, UniProt P28324-2 1-405); settings: protein: recombinant; tags: N-terminal GST; dsDNA, one strand shown
# T9 sequence: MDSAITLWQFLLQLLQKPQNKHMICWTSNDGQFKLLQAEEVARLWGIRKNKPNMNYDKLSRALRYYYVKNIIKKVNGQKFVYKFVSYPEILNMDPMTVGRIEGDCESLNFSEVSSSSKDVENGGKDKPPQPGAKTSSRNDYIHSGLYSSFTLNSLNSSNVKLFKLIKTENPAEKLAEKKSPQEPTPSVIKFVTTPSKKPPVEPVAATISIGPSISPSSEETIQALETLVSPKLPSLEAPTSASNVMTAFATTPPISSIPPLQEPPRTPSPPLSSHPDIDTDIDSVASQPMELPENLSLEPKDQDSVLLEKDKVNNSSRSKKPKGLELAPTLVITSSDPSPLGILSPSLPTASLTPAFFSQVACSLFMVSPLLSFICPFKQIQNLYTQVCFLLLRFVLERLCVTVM
# Method in brief: as §1
# ETV2 = molecular target: T10, ETV2 (Homo sapiens, UniProt O00321 1-342); settings: protein: recombinant; tags: N-terminal GST; dsDNA, one strand shown
# T10 sequence: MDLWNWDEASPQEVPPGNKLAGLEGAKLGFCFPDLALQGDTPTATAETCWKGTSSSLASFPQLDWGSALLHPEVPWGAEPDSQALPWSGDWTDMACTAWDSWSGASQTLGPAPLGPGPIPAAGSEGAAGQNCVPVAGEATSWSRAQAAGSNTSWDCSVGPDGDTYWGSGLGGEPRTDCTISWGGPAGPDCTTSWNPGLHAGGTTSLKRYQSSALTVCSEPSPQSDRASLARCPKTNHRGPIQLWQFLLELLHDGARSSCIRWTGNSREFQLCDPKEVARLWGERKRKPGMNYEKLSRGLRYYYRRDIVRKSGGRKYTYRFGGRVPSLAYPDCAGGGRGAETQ
# Method in brief: as §1
# ELF3 = molecular target: T11, ELF3 (Homo sapiens, UniProt P78545 1-371); settings: protein: recombinant; tags: N-terminal GST; dsDNA, one strand shown
# T11 sequence: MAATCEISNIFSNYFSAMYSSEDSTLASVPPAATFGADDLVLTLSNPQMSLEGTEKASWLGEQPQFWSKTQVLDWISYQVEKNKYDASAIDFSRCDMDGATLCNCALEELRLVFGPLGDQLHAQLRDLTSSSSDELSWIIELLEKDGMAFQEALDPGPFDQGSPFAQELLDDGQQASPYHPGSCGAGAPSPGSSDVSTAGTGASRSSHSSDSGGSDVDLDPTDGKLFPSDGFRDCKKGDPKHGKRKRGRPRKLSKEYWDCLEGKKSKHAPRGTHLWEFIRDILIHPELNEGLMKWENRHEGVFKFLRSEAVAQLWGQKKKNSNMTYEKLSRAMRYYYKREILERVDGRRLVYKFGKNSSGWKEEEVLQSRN
# Method in brief: as §1
# CRX = CRX (Homo sapiens, UniProt O43186 1-299); settings: protein: recombinant; tags: N-terminal GST; dsDNA, one strand shown
# Method in brief: as §1
# ETV1 = ETV1 (Homo sapiens, UniProt P50549 1-477); settings: protein: recombinant; tags: N-terminal GST; dsDNA, one strand shown
# Method in brief: as §1
# CRX, sequence (O43186 whole entry): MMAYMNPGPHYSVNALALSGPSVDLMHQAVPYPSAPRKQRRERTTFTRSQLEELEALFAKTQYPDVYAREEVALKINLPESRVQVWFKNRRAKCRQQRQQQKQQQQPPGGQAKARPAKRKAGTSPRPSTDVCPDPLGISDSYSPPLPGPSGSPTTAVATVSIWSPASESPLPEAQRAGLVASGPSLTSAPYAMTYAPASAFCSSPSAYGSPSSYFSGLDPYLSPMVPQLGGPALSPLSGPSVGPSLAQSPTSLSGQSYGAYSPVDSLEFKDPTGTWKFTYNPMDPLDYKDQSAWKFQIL
# HSF1, sequence (Q00613 whole entry): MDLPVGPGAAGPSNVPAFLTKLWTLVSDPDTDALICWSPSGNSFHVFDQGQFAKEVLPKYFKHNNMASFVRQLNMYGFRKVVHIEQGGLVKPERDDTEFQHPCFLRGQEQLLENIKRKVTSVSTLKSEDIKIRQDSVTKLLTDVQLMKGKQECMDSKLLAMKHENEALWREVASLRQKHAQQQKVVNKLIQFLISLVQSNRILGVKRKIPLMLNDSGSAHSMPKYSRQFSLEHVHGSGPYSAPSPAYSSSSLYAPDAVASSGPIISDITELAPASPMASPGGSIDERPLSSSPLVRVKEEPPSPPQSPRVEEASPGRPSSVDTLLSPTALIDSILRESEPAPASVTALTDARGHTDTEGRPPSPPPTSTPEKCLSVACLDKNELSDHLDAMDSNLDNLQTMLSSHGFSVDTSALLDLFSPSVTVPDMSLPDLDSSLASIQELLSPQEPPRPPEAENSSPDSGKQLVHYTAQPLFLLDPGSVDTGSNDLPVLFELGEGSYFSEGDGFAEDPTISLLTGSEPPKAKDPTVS
# ETV1, sequence (P50549 whole entry): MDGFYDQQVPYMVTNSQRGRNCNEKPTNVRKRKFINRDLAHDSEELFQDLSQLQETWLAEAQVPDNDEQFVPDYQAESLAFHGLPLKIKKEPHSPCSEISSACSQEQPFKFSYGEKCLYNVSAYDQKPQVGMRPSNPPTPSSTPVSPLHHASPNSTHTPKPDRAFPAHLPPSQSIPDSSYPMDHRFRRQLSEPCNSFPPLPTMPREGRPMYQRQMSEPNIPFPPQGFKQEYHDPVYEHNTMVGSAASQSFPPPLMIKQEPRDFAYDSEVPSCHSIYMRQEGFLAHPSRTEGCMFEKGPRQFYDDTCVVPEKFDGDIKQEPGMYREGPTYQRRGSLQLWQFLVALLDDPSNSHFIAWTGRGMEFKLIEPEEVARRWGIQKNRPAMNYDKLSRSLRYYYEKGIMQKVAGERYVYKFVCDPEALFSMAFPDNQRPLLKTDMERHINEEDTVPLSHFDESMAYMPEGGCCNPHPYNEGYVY
# ETV5, sequence (P41161 whole entry): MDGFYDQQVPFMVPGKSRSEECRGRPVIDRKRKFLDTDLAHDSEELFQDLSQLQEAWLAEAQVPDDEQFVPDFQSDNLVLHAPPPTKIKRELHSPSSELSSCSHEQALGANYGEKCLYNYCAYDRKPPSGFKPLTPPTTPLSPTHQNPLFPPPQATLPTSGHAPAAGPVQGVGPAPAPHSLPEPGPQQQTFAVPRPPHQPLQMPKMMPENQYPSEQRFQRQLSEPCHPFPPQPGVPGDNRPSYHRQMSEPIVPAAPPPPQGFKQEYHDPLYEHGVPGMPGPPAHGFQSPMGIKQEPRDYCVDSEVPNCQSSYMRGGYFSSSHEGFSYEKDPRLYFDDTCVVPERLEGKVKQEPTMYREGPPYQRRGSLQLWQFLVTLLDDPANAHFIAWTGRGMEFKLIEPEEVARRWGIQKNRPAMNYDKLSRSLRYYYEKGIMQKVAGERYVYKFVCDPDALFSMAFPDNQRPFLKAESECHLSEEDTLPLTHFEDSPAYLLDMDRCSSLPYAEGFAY
# ELF4, sequence (Q99607 whole entry): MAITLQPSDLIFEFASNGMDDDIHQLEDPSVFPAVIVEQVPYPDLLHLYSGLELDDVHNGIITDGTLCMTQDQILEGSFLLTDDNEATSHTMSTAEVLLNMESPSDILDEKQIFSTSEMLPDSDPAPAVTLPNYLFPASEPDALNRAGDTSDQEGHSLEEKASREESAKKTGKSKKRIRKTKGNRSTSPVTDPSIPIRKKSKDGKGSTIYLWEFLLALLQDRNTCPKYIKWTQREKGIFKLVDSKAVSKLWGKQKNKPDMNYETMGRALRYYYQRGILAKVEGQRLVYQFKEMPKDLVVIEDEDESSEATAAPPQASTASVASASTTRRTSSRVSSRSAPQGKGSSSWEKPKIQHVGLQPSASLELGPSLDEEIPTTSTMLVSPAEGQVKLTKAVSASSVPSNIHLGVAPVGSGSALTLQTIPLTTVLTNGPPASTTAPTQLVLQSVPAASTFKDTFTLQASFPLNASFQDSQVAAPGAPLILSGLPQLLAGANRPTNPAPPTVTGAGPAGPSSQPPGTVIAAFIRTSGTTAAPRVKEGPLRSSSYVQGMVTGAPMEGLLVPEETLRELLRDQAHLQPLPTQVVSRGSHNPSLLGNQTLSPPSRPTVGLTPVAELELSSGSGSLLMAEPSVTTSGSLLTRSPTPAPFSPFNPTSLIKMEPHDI
# SPIB, sequence (Q01892 whole entry): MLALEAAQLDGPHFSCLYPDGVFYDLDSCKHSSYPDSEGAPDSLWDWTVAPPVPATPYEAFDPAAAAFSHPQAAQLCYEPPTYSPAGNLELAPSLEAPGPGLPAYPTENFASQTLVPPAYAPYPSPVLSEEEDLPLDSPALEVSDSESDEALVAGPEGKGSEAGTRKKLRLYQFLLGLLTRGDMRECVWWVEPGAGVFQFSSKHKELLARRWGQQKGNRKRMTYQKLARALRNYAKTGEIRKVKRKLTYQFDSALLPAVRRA
# ELF1, sequence (P32519 whole entry): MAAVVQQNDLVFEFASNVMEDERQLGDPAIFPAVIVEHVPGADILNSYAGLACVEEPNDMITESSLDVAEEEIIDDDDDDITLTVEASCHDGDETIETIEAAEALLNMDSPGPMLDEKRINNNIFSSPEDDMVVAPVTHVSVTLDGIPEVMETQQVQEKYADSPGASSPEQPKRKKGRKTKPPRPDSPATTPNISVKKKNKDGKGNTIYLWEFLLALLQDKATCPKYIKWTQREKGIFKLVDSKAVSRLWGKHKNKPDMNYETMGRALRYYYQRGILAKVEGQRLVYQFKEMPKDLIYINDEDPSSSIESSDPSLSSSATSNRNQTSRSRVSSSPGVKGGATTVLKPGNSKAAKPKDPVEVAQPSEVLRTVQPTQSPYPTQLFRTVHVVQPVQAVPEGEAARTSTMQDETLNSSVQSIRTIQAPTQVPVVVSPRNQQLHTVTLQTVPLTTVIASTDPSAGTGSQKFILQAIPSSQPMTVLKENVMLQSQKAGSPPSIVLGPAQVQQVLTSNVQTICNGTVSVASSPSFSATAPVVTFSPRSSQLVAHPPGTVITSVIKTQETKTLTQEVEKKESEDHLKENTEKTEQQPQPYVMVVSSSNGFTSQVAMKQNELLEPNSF
sequence,measurement,setting,value
CTCCGA,binding signal,FLI1,"1.35 fold enrichment (6-mer frequency, TF over GST control)"
same,binding signal,ELK1,"1.42 fold enrichment (6-mer frequency, TF over GST control)"
same,binding signal,GABPA,"1.45 fold enrichment (6-mer frequency, TF over GST control)"
same,binding signal,ERG,"1.34 fold enrichment (6-mer frequency, TF over GST control)"
same,binding signal,ELF1,"1.37 fold enrichment (6-mer frequency, TF over GST control)"
same,binding signal,EHF,"1.39 fold enrichment (6-mer frequency, TF over GST control)"
same,binding signal,SPI1,"1.44 fold enrichment (6-mer frequency, TF over GST control)"
same,binding signal,SPIB,"1.52 fold enrichment (6-mer frequency, TF over GST control)"
same,binding signal,ELK3,"1.33 fold enrichment (6-mer frequency, TF over GST control)"
same,binding signal,FEV,"1.4 fold enrichment (6-mer frequency, TF over GST control)"
same,binding signal,ETV5,"1.3 fold enrichment (6-mer frequency, TF over GST control)"
same,binding signal,HSF1,"1.49 fold enrichment (6-mer frequency, TF over GST control)"
same,binding signal,SPIC,"1.51 fold enrichment (6-mer frequency, TF over GST control)"
same,binding signal,ELF4,"1.41 fold enrichment (6-mer frequency, TF over GST control)"
same,binding signal,ELK4,"1.36 fold enrichment (6-mer frequency, TF over GST control)"
same,binding signal,ETV2,"1.19 fold enrichment (6-mer frequency, TF over GST control)"
same,binding signal,ELF3,"1.2 fold enrichment (6-mer frequency, TF over GST control)"
same,binding signal,CRX,"1.3 fold enrichment (6-mer frequency, TF over GST control)"
same,binding signal,ETV1,"1.24 fold enrichment (6-mer frequency, TF over GST control)"
